IDE cell inh = cellular human IDE inhibition. P14735. HEK cells, FAbetaB cleavage, fluorescence polarization. inhibition, % at 5.59 µM. hit rate 0.41% among 320,000. AID 434962;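 active = percent inhibition above the average of all tested compounds plus 3 SD, set per screening campaign, cut at about 16% in these data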;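 also: IDE supplied by intact live HEK cells; FP after avidin binding of uncleaved biotin substrate so inhibition keeps polarization high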
CRFR2-BP ag = CRF-BP/CRF-R2 complex agonism. HEK293 CRF-R2/CRF-BP, calcium dye fluorescence (FLIPR); percent of saturating CRF peptide response. activation, % at 13.2 µM. hit rate 0.46% among 350,000. AID 588473;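 active = activation of at least 50%, plus an integration ratio under a set limit after plate pattern correction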
Cardiac RTF inh = cardiac RTF calcium desensitization. IANBD-labeled cardiac RTF, Ca2+ fluorescence. inhibition, % at 7.15 µM. hit rate 0.12% among 340,000. AID 493244;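 active = inhibition above the mean inhibition of all tested compounds plus 3 SD, cut at about 17% in these data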;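 also: assay run at fixed EC70 calcium of 1.6 mM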
CRFR2-BP antag = CRF-BP/CRF-R2 complex antagonism. HEK293 CRF-R2/CRF-BP, CRF-induced calcium fluorescence. inhibition, % at 11.8 µM. hit rate 0.59% among 350,000. AID 588475;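 active = inhibition of the ligand-induced calcium signal above about 50% at the single tested concentration, limit read from the data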
cardiac RTF act = cardiac RTF calcium sensitization; P19429+P45379; hit rate 0.24% among 340,000; IANBD-labeled TnC RTF fluorescence at EC20 calcium; 0% EC20 calcium, 100% full calcium; activation, % at 7.2 µM;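 active = activation above the mean over all tested compounds plus 3 SD, cut at about 30% in these data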;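 also: rise in fluorescence read as greater calcium sensitivity of cardiac thin filaments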
IDE cell activ = IDE (human) activation, cell-based; HEK cells, FAbeta-B cleavage, fluorescence polarization; 0% vehicle, 100% cell-free pure enzyme wells; activation, % at 5.96 µM; hit rate 0.073% among 340,000;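 active = activation above the mean of all tested compounds plus 3 SD, set per screening campaign, cut at about 17% in these data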
A number is an active result; n = inactive; x = no result shown. Hits are enriched below; roughly 1.5% of the tested compounds scored in any of these assays.

SMILES	IDE cell inh	CRFR2-BP ag	Cardiac RTF inh	CRFR2-BP antag	cardiac RTF act	IDE cell activ
CN1C/C(=C\c2ccc(N3CCOCC3)cc2)C(=O)/C(=C/c2ccc(N3CCOCC3)cc2)C1	n	66	n	n	n	n
c1ccc2c(c1)CCCN2Cc1nnnn1CC1CCCO1 (centres undefined)	n	n	n	n	37.1	n
CC(=O)c1c(C)c2c(n1CCN(C)C)CCCC2	n	62.2	n	n	n	n
COc1ccc(C2C(C#N)=C(N)Oc3cc(O)ccc32)cc1C (centres undefined)	n	55	n	n	n	n
O=C(c1cnn(C(=O)c2ccco2)c1)c1cc(F)ccc1O	n	n	n	n	n	27.4
CCOc1ccc(-c2cn(-c3ccc(OC)cc3)c(SC)n2)cc1	17	n	n	n	n	n
c1ccc(CCn2nnnc2CN2CCCc3ccccc32)cc1	n	68.1	n	n	n	n
CCCn1cnnc1CNC(=O)C1CCC(=O)N(CCc2ccc(OC)cc2)C1 (centres undefined)	n	n	n	n	n	n
Clc1ccc(NN(Cc2ccncc2)c2ccc(Cl)cc2)cc1	x	51.4	x	n	x	x
O=C(COC(=O)c1ccncc1)c1ccc(Cl)c(Cl)c1	n	n	n	n	n	n
CN(C)C(CNC(=O)C1CCN(S(=O)(=O)c2cc(Cl)ccc2Cl)CC1)Cc1ccccc1 (centres undefined)	x	n	n	n	n	n
CCCCC(=O)N/N=C/c1ccc(-c2ccc([N+](=O)[O-])cc2)o1	n	n	n	n	n	n
O=C(N/N=C/c1ccoc1)c1ccccc1F	n	n	n	n	n	n
CC(=O)Nc1ccc([N+](=O)[O-])cn1	n	n	n	n	n	n
C=CCn1c(Oc2ccccc2)nc2c1c(=O)n(C)c(=O)n2C	n	106	n	n	n	n
Cc1ccc(NC(=O)c2ccccc2NS(=O)(=O)c2ccc(Cl)s2)cc1	n	64.6	n	79.7	n	n
CN(NC(=O)c1ccccc1)C1=NS(=O)(=O)c2ccccc21	n	n	n	n	n	n
O=C(CCNC(=O)c1ccc([N+](=O)[O-])cc1)NNC(=O)c1ccccc1F	n	n	n	n	n	n
COc1ccc(CN(C)Cc2nc3scc(-c4ccccc4)c3c(=O)[nH]2)cc1OC	n	n	n	59.8	n	n
CCOC(=O)Cc1csc(NC(=O)c2cc(-c3ccncc3)nc3ccccc23)n1	n	n	n	n	n	n
COC(=O)C1=C(N)c2c(F)cccc2C1(C#N)c1ccccc1 (centres undefined)	n	n	n	58	n	n
COc1ccc(NC(=O)C(=O)NNC(=O)c2cccs2)cc1	n	n	n	n	n	n
CCCCn1c(N)c(N(Cc2ccccc2OC)C(=O)c2c(CC)noc2C)c(=O)[nH]c1=O	n	n	n	78	n	n
COc1ccc(C(=O)NC2CCCc3ccccc32)c(OC)c1OC (centres undefined)	n	n	n	n	n	n
Cc1ccc(/C=C2\SC(=S)N(c3cccnc3)C2=O)cc1	n	n	n	n	n	n
SMILES	IDE cell inh	CRFR2-BP ag	Cardiac RTF inh	CRFR2-BP antag	cardiac RTF act	IDE cell activ
COc1cccc(C2C3=C(N=c4s/c(=C\c5cccc(O)c5)c(=O)n42)c2ccccc2CC3)c1OC (centres undefined)	n	n	n	n	n	n
CCOC(=O)C(CCCCCCC(NC(C)=O)(C(=O)OCC)C(=O)OCC)(NC(C)=O)C(=O)OCC	n	n	n	n	82.9	n
N#Cc1c(Cl)nsc1NC(=O)c1ccccc1	n	n	n	55.9	n	n
N#C/C(=N/Nc1ccc([N+](=O)[O-])cc1)C(=N)N1CCCCC1	x	n	n	n	n	n
CCOC(=O)C1CCN(C(=O)c2n[nH]c(=O)c3ccccc23)CC1	n	n	n	91.5	n	n
Cc1ccc(N=Nc2[nH]c3ccccc3c2O)cc1	n	n	n	n	36	n
CCOC(=O)C(C)C(C)=O (centres undefined)	n	n	n	n	n	n
Cc1c(C(c2ccccc2Br)c2c(C)n(C)n(-c3ccccc3)c2=O)c(=O)n(-c2ccccc2)n1C	n	n	n	n	n	n
Cc1ccccc1CNC(=O)c1ccccc1C	n	n	n	n	n	n
COc1cc(OC)cc(N(C(=O)CNC(=O)c2cccs2)C(C(=O)NCC2CCCO2)c2ccc(OC)c(OC)c2)c1 (centres undefined)	n	53	n	n	n	n
COc1ccc(C2C(C#N)=C(N)OC(C(C)(C)C)=C2C#N)cc1OC (centres undefined)	n	n	n	n	n	n
COC(=O)c1c(NC(=O)c2ccc(N(C)S(=O)(=O)c3ccc(C)cc3)cc2)sc2c1CCCC2	n	n	n	n	n	n
Cc1nn(C)c(C)c1NC(=O)c1cc2nc(-c3ccco3)cc(C(F)(F)F)n2n1	n	n	n	134	n	n
C=CCC[C@H](Cc1ccc(F)cc1)C(=O)OC[C@@H](Cc1c[nH]c2ccccc12)NC(=O)[C@@H](CC=C)CC(=O)N[C@@H](CO)Cc1ccccc1	n	n	n	n	n	n
CC(C)N1CCc2c(sc(NC(=O)c3ccc(S(=O)(=O)N4CCc5ccccc54)cc3)c2C(N)=O)C1	n	107	n	n	n	n
CCN(CC)S(=O)(=O)c1ccc(OC)c(NC(=O)CSCc2c(C)noc2C)c1	n	n	n	n	n	n
COC(=O)C1=NN(C(=O)c2ccc(Cl)cc2)C(O)(c2ccccc2)C1 (centres undefined)	n	72.3	n	n	n	n
CCOC(=O)C(NCc1ccccn1)(NC(=O)c1cccnc1)C(F)(F)F (centres undefined)	n	n	n	61	n	n
Cc1ccsc1C(=O)OCC(=O)N1C(C)CCCC1C (centres undefined)	n	n	n	n	n	n
CC(C)c1ccc(/C=C/C(=O)NC(=S)Nc2ccc(CN3CCOCC3)cc2)cc1	17.8	n	n	n	n	n
CC(C)(C)NC(=O)C1CCN(C(=O)c2ccco2)CC1	n	n	n	n	n	n
CCCCCn1c(=NC(=O)c2cccnc2)c(C#N)cc2c(=O)n3cccc(C)c3nc21	n	63	n	n	n	n
CN(C#N)c1nccc(-c2cccs2)n1	n	n	n	n	n	n
COc1ccc2nc(N=NC3=C(O)CC(C)(C)CC3=O)sc2c1	n	n	n	50.5	n	n
COc1ccccc1CN1C[C@@H]2C[C@@H](c3cccc(O)c3)N3CCC[C@@]23C1=O	n	n	n	n	n	n
